ROMK primary – ROMK potassium channel modulators, primary screen, cell-based, thallium flux, MLSMR library; hit rate 2% among 130,000; Tet-inducible ROMK, thallium flux fluorescence; actives lie on both sides; ATP-sensitive inward rectifier potassium channel 1 (Homo sapiens), P48048; AID 1918, 2009; B-score at 10 µM;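 active = signal ratio slope over the read window, or its plate-corrected B-score, at least 3 SD from the plate mean, either direction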;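 also: B-score of the F/F0 ratio slope over 7 to 12 s after thallium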
Target sequence (P48048 whole entry, looked up): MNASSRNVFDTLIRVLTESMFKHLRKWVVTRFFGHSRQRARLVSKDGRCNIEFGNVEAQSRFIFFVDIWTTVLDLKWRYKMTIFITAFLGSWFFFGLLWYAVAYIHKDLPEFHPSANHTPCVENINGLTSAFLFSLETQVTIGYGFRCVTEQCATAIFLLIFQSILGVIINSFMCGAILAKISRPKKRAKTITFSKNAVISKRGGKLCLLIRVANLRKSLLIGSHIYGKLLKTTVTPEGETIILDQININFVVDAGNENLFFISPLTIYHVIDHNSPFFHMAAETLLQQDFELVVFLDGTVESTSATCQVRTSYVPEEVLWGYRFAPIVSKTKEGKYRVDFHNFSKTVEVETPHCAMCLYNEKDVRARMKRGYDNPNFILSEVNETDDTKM
Measles CPE – compounds protecting cells from measles virus cytopathic effect, primary screen, measles RdRp inhibitor project, single point, MLSMR library, absorbance | Measles virus-infected cells, CPE protection | protection (pct of control), % at 4 µM | hit rate 1.5% among 140,000; in the data active = protection mostly above about 24%, no sharp cut-off; inactive = mostly below about 26%
Insulin prom inh – inhibitors of insulin promoter-driven GFP, primary screen, imaging, TRM-6 cells (human fetal islet line), eGFP reporter, cell count; inhibition, % at 2 µM; reporter expression induced with tamoxifen; hit rate 0.9% among 130,000;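 active = inhibition above the mean plus 3 SD, with well images judged a real hit on visual review, cut at about 60% in these data, passing the limit was not always enough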
sdo1 growth – growth rescue of sdo1-depleted yeast, primary screen, S. cerevisiae, bone marrow failure model; hit rate 0.21% among 140,000; S. cerevisiae sdo1-depleted JHY4D growth rescue, OD600 30 h; active compounds read high; pdr5 snq2 efflux-pump mutant strain; z-score at 10 µM; AID 817, 2007;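 active = z-score above 3 at both the 24 hr and the 30 hr optical density reads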;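 also: z-score against mean and SD of all compound wells on the same plate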
Starred values were filed as active, the others as inactive; . = no result shown; [ ] = dose if it differs, or a comment. Sampled rows, rich in hits. Any-hit rate of the full collection: about 3%.

SMILES	ROMK primary	Measles CPE	Insulin prom inh	sdo1 growth
Cc1ccc(C(=O)N2CCN(Cc3ccc4c(c3)OCO4)CC2)cc1[N+](=O)[O-]	2.8	.	.	.
CCCSc1nc(N)nc(-c2cccs2)c1C#N	.	25	-10	-2.6
O=C1CCC/C1=C/Nc1ccc(Cl)cc1	-0.29	.	82*	.
Cc1ccc(-n2cc(CNC(C)Cn3cncn3)c(-c3ccc(F)cc3)n2)cc1 (configuration not stated)	-1.6	.	.	.
CCOC(=O)C1CCCN(CC(=O)NC2=Nc3ccccc3N=C(C)C2c2ccccc2)C1 (configuration not stated)	-2.1*	15	-69	-0.29
COc1ccc(C(=O)C(CN2CCOCC2)c2ccccc2)cc1 (configuration not stated)	0.018	9	92*	-1.5
CCCNc1ncccc1C(N)=O	-0.37	24	61*	0.55
COc1ccc(-c2[nH]ncc2/C=C(\C#N)C(=O)NC2CC2)cc1	0.6	16	73*	0.29
O=S(=O)(Nc1ccc(S(=O)(=O)N2CCCCCC2)cc1)c1cccs1	.	2	86*	-1.3
Cc1ccc(C)c(N2CCN(c3ncnc4c3cnn4-c3ccccc3)CC2)c1	.	51*	.	-0.81
COc1ccc(C(=O)Nc2ccc(/C(C)=N/NC(=O)c3ccccc3O)cc2)cc1OC	-0.34	45*	16	-0.28
c1ccc2[nH]c(N3CCOCC3)nc2c1	.	3	61*	2.5
Cc1ccc(CO/N=C/C2=C(Cl)c3ccccc3CC2)cc1	-0.61	7	79*	1.1
C=CCSc1nc(NC)c2sccc2n1	.	19	80*	-0.95
Cc1cc(S(=O)(=O)NC2CCCCC2)ccc1OCC(=O)N1CCOCC1	0.1	8	-62	-0.67
COC(=O)CC1COc2ccccc2N1C(=O)c1cccc(Cl)c1 (configuration not stated)	.	26*	0	0.32
CCOc1ccc(-c2noc(=O)[nH]2)cc1	0.94	38*	-21	1.1
O=C(NC(c1ccc(Cl)cc1)c1c(O)ccc2ccccc12)c1ccccc1 (configuration not stated)	0.68	42*	-3	-0.97
Brc1ccc(C=Nc2ccc3c(c2)OCCOCCOCCO3)s1	-0.49	2	-306	-0.02
Cc1c(C)n(CC(O)CN2CCCCCC2)c2ccccc12 (configuration not stated)	-2.1*	13	.	1.2
CCN(CC)CCNC(=O)COc1ccc(Cl)cc1Cl	.	21	-49	0.17
Cc1ccc(N(C(=O)c2csnn2)C(C(=O)NC(C)(C)C)c2cccnc2)cc1 (configuration not stated)	0.45	.	.	.
O=C1CSC(c2cn(-c3ccccc3)nc2-c2cc3ccccc3o2)N1Cc1ccccc1 (configuration not stated)	0.21	7	-21	-0.87
O=[N+]([O-])c1cc(Cl)ccc1Oc1ccc(-c2nnco2)cc1	1.8	.	.	.
Cc1ccc(NC(=O)CN2C(=O)NC(Cc3c[nH]c4ccccc34)C2=O)cc1S(=O)(=O)N1CCCCC1 (configuration not stated)	0.53	14	38	0.41
SMILES	ROMK primary	Measles CPE	Insulin prom inh	sdo1 growth
COc1cc(CNCc2ccccn2)ccc1OCC(=O)NC(C)(C)C	.	31*	.	2.1
COc1ccc(N(CC(=O)NCc2ccncc2)S(=O)(=O)c2ccccc2[N+](=O)[O-])c(OC)c1	0.083	.	24	.
CN(C)Cc1cc(CN(C)C)c(O)c(CCc2ccccc2)n1	0.036	5	10	0.99
COc1ccc(CCNC(=O)c2cc(-c3ccccc3OC)on2)cc1OC	.	45*	.	-1.1
COC(=O)C1C(=O)c2c([nH]c(C(=O)OC3CCCCC3)c2C)CC1C (configuration not stated)	.	33*	-29	-0.36
COc1ccc(C)cc1S(=O)(=O)N(CC(=O)Nc1cccc([N+](=O)[O-])c1)c1ccc(C)c(C)c1	-0.52	50*	-97	-0.93
CCOC(=O)C(C)c1nc2ccccc2[nH]c1=O (configuration not stated)	-1.3	25*	0	0.44
CN1CCN(c2nc3c(c(=O)[nH]c(=O)n3C)n2CC(N)=O)CC1	1	29*	.	-0.41
Cc1cccc(C)c1NC(=O)COC(=O)COc1ccc2c(C)cc(=O)oc2c1	-0.11	5	60*	0.14
N#CCCN1CCN(S(=O)(=O)c2ccc(S(=O)(=O)N3CCOCC3)cc2)CC1	.	28*	30	0.1
CCOCCn1c(COc2ccc(C)cc2)nc2ccccc21	-1.2	29*	-11	-0.86
Clc1ccc(Oc2nc(Oc3ccc(Cl)cc3)nc(N3CCOCC3)n2)cc1	.	20	27	-1.3
CCOC(=O)Cn1c(S(=O)(=O)Cc2ccc(F)cc2)nc(-c2ccccc2)c1-c1ccccc1	.	52*	-36	-0.62
Cc1cc(C)n2nc(SCC(=O)c3ccccc3)nc2n1	0.34	15	34	0
O=C(N/N=C/c1ccco1)C1COc2ccccc2O1 (configuration not stated)	.	10	.	1.1
Cc1ccc(C(=O)NNC(=S)NC(=O)c2ccco2)cc1	3.6*	.	.	.
COc1ccc(NC(=O)c2sccc2C)cn1	0.35	.	.	.
COc1ccccc1NC(=O)c1ccc(NC(=O)COC(=O)C2CCCCC2)cc1	.	49*	.	-0.55
COc1ccc(C(=O)NCCCN2CCOCC2)cc1OC	.	66*	14	0.74
CSc1ccccc1NC(=O)Cn1c(-c2cscn2)nc2ccccc21	.	96*	-50	-1
O=C1/C(=C/c2cccnc2)CCC/C1=C\c1cccnc1	-4.6*	0	-107	-0.93
COc1ccc(C(N)=S)cc1	0.24	5	-10	-0.5
Cc1ccc(C)c(NC(=O)CN(C)C(=O)COc2ncnc3sccc23)c1	1.1	13	-3	-0.36
COc1ccc(OCC(=O)N(Cc2ccco2)C2CCS(=O)(=O)C2)cc1 (configuration not stated)	0.06	.	.	.
COc1ccc(N2CCN(C(c3cccs3)C(C)NS(C)(=O)=O)CC2)cc1 (configuration not stated)	-0.49	.	18	.
SMILES	ROMK primary	Measles CPE	Insulin prom inh	sdo1 growth
O=C(CCS(=O)(=O)Cc1ccccc1F)NCc1ccccc1Cl	0.033	.	-27	.
CC(=O)Oc1ccc(C(=O)Nc2ccccc2C(=O)NCC(C)C)cc1	0.73	54*	20	0.63
O=c1c(/C=N/OCc2ccc(Cl)cc2Cl)c[nH]n1-c1cccc(Cl)n1	0.99	.	.	.
CCCOc1ccc(Br)cc1/C=N/O	0.04	9	-11	-2
CC(C)CC1(C)NC(=O)N(CC(=O)Nc2ccc3c(c2)CCC3)C1=O (configuration not stated)	-0.79	.	.	.
NCc1oc(-c2ccccc2)cc1C(=O)O	1	.	64	.
CC1CCc2c(sc3ncn(N)c(=N)c23)C1 (configuration not stated)	-0.018	.	.	.
Cc1ccccc1OCC(=O)N/N=C/c1ccco1	.	45*	0	0.05
Cc1ccc(C(=O)NC(C)c2ccccc2)o1 (configuration not stated)	.	34*	0	-0.31
O=C(Cc1ccccc1)Nc1ccccc1C(=O)O	-0.15	2	-21	0.62
Cc1ccc(-n2ncc3c(N4CCCC4)ncnc32)c(C)c1	0.02	3	.	0.23[10.8 µM]
Cc1cccc(N(CC(=O)NC2CCCC2)C(=O)CCCC(=O)Nc2ccccn2)c1	0.77	5	-12	1.1

Source: PubChem
